Results reported in PubChem BioAssay.
Calls of active or inactive are those of the source.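 The calls were made as follows, unless noted: active = inhibition of the reporter signal at or above 50%; inactive = inhibition below 50%.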

Legend:
[1] = inhibitors of TNFa-induced NFkB p65 translocation, primary screen, imaging, HUVEC, MLSMR starter and 10KST1 sets (AID 438;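 active = inhibition above 20% together with a positive visual image hit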;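 also: compound added about 3h40 before a 20 min TNFalpha stimulation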;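 as to inhibition: signal is the nuclear over cytoplasmic p65 intensity ratio per well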); settings: HUVEC TNFa-induced p65 nuclear translocation; cell count: measured here: nuclei count (cytotoxicity indicator), at 2.08 µM; inhibition: at 2 µM, stronger effect = higher value, 0% TNFa-plus-vehicle, 100% no-TNFa wells
[2] = inhibitors of mutant huntingtin aggregation, primary screen, imaging, exon1htt(103Q)mCFP cells, high-content imaging (AID 483;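 active = visual image review flags a hit and inhibition of aggregation exceeds 20%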;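 also: compound exposure lasted 3 days before fixation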;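 as to nuclei count: percent of the per-plate median nuclei count of sample wells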); settings: exon1htt(103Q)mCFP cell line, aggregate imaging, at 2 µM; inhibition of aggregation: stronger effect = higher value; nuclei count: measured here: cell count, toxicity
[3] = inhibitors of E-selectin induction by TNFa, primary screen, imaging, HUVEC, immunofluorescence, MLSMR starter and 10KST1 sets (AID 487;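 active = visually confirmed hit in the image check and inhibition above 20%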;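 as to inhibition: signal is fraction of cell area covered by stained E-selectin grains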;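 as to nuclei count: 100% = median nuclei count of all wells on the same plate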); settings: HUVEC TNFalpha-induced E-selectin immunofluorescence imaging, at 2 µM; inhibition: stronger effect = higher value; nuclei count: measured here: cell number, toxicity
[4] = target: Voltage-gated potassium channel subunit beta-2 (Rattus norvegicus) (UniProt P62483); test: KvBeta enzyme negative modulators, primary screen, biochemical, NADPH fluorescence (AID 622;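 active = fluorescence slope higher than the sample average by over 3 SD, cut at about -0.22 in these data, passing the limit was not always enough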;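 also: slope of raw intensity against log time taken from 70 to 1610 s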); settings: recombinant KvBeta, 4-cyanobenzaldehyde reduction, at 10 µM, stronger effect = higher value
[5] = target: Voltage-gated potassium channel subunit beta-2 (Rattus norvegicus) (UniProt P62483); test: KvBeta positive modulators, primary screen, biochemical, NADPH fluorescence (AID 623;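 active = NADPH fluorescence slope more negative than the mean of all samples by about 3 SD, 99.7% confidence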;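 also: fluorescence intensity change per second fitted from 20 to 320 s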); settings: Recombinant KvBeta, NADPH fluorescence decrease slope, 10 min; at 10 µM; stronger effect = lower value
[6] = target: Alpha-2C adrenergic receptor (Homo sapiens) (UniProt P18825); test: modulators of alpha2C/GIRK thallium flux, primary screen, cell-based, HEK293 alpha2C/GIRK1/2 (AID 624;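 active = fluorescence slope after compound addition differing from the mean of all screened samples at 99.7% confidence, in either direction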;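 also: slope of fluorescence ratio to pre-addition baseline per second over 15 to 24 s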); settings: thallium flux BTC fluorescence, at 10 µM, actives lie on both sides
[7] = inhibitors of Sendai virus-induced IRF3 signaling, primary screen, TLR/RLR signaling modifier project, cell-based, Sendai virus stimulus, luciferase, 10K MLSCN set (AID 602276;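 active = inhibition at or above 50% at 10 µM; inactive = inhibition below 50%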;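 also: firefly luciferase from ISG56 promoter only with Renilla not read in this screen; 0% = Sendai virus plus DMSO and 100% = medium plus DMSO without virus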); settings: HEK293 RL24 IRF3 luciferase reporter, at 10 µM, stronger effect = higher value
[8] = inhibitors of poly I:C-induced TLR3 signaling, primary screen, cell-based, poly I:C stimulus, luciferase, 10K MLSCN set (AID 602277); settings: HEK293-TLR3 RL24 IRF3 luciferase reporter, at 10 µM, stronger effect = higher value

Sequence of Voltage-gated potassium channel subunit beta-2 (Rattus norvegicus) (P62483 whole entry, looked up): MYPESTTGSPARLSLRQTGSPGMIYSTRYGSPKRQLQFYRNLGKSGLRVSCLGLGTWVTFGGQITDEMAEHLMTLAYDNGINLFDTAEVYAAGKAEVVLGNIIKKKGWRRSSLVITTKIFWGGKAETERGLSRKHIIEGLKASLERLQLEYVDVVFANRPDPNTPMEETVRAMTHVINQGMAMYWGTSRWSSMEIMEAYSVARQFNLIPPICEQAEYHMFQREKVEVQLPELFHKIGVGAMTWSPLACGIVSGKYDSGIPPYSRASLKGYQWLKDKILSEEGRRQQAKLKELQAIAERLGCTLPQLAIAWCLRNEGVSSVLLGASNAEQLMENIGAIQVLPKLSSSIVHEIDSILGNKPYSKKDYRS
Sequence of Alpha-2C adrenergic receptor (Homo sapiens) (P18825 whole entry, looked up): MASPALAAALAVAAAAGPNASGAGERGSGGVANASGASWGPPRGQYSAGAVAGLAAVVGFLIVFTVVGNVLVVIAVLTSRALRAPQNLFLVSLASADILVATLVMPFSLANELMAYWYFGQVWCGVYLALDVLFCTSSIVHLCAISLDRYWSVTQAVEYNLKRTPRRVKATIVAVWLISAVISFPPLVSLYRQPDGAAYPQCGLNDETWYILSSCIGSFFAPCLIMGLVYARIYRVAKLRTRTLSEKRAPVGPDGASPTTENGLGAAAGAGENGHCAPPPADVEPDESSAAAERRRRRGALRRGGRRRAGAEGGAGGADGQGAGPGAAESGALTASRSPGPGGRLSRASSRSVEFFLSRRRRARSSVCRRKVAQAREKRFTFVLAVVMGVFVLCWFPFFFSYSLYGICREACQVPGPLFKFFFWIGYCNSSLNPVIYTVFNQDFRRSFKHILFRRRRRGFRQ

Row | SMILES | cell count [1] | inhibition [1] | inhibition of aggregation [2] | nuclei count [2] | inhibition [3] | nuclei count [3] | fluorescence slope [4] | NADPH fluorescence slope [5] | slope [6] | inhibition [7] | inhibition [8]
1 | C=CCn1c(SCC(=O)NC2CCCCC2)nnc1-c1sc(N)nc1C | 639 | -7.3% (inactive) | -12.7% (inactive) | 101% | -100% (inactive) | 125% | -0.516 (inactive) | -3.2e-05 (inactive) | 0.00387 (inactive) | 16.9% (inactive) | 16.4% (inactive)
2 | Cc1cc2c(cc1C)-c1nnnn1C(C)(C)C2 | 655 | 2.4% (inactive) | 13.2% (inactive) | 91.6% | 67.5% (active) | 88.2% | -0.421 (inactive) | -3e-05 (inactive) | 0.00748 (inactive) | -16.2% (inactive) | 82.3% (active)
3 | CCCOC(=O)c1[nH]c2c(c1C)C(=O)CC(c1ccc(OC)c(OC)c1)C2 (configuration not stated) | 235 | -2.8% (inactive) | 2.4% (inactive) | 101% | 17.6% (inactive) | 47.3% | -0.408 (inactive) | 8.6e-06 (inactive) | 0.00378 (inactive) | -11.5% (inactive) | -41.9% (inactive)
4 | O=C(c1ccco1)N1CCN(S(=O)(=O)c2ccc(Oc3ccccc3)cc2)CC1 | 243 | 22.6% (inactive) | -4.9% (inactive) | 77.4% | -81.4% (inactive) | 111% | -0.519 (inactive) | 2.5e-06 (inactive) | 0.00632 (inactive) | 5.47% (inactive) | -52.2% (inactive)
5 | Cc1cccc(NC(=O)CC(C)(C)C)c1 | 349 | -6.6% (inactive) | 12% (inactive) | 95.6% | -1.1% (inactive) | 99.8% | -0.369 (inactive) | 2.2e-05 (inactive) | 0.00657 (inactive) | 10.5% (inactive) | 6.01% (inactive)
6 | CCOc1ccccc1N(C(=O)Cn1nnnc1-c1ccc(C)o1)C(CC)C(=O)NC(C)(C)C (configuration not stated) | 663 | 1.6% (inactive) | -4.4% (inactive) | 111% | -61.8% (inactive) | 89.5% | -0.531 (inactive) | -6.1e-06 (inactive) | 0.00561 (inactive) | -5.79% (inactive) | 11.2% (inactive)
7 | O=C1NC(=O)C(CC(=O)N(Cc2ccco2)C2(C(=O)NC3CCCC3)CCCCC2)N1 (configuration not stated) | 670 | -7.4% (inactive) | 28.8% (active) | 106% | -67.8% (inactive) | 127% | -0.534 (inactive) | -3.9e-05 (inactive) | 0.00746 (inactive) | -0.4% (inactive) | 18.4% (inactive)
8 | CCCC(C)c1nnc(NC(=O)C2CCCO2)s1 (configuration not stated) | 575 | 0% (inactive) | -11.3% (inactive) | 97.6% | 9.1% (inactive) | 103% | -0.524 (inactive) | -4e-05 (inactive) | 0.00609 (inactive) | -3.58% (inactive) | -11.9% (inactive)
9 | O=S(=O)(c1ccc2c(c1)OCCO2)N1CCN(Cc2ccc3c(c2)OCO3)CC1 | 632 | 1.9% (inactive) | 0.7% (inactive) | 100% | -24.5% (inactive) | 113% | -0.345 (inactive) | -5.1e-05 (inactive) | 0.00449 (inactive) | 9.49% (inactive) | 25.6% (inactive)
10 | CCc1nnc(NC(=O)c2cc3c(s2)CCCCC3)s1 | 662 | 4.4% (inactive) | 4.1% (inactive) | 131% | -89.1% (inactive) | 108% | -0.406 (inactive) | -0.000125 (inactive) | 0.00621 (inactive) | -50.8% (inactive) | -103% (inactive)
11 | Cc1ccc(C(=O)Nc2ccc3c(c2)OCO3)cc1S(=O)(=O)N1CCCC1 | 396 | 0% (inactive) | 12.6% (inactive) | 83.3% | 14.2% (inactive) | 107% | -0.398 (inactive) | 1.4e-05 (inactive) | 0.00564 (inactive) | 10.6% (inactive) | -64.5% (inactive)
12 | O=C(COc1ccccc1Cl)NCCCN1CCOCC1 | 458 | 5.4% (inactive) | 0% (inactive) | 117% | -11.3% (inactive) | 126% | -0.509 (inactive) | -5.8e-05 (inactive) | 0.00528 (inactive) | 10.2% (inactive) | 18.2% (inactive)
